From PubChem BioAssay AID1671463 (Sanford-Burnham Center for Chemical Genomics, 2021)
The whole screen tested about 370,000 compounds, of which about 520 (0.14%) were called active. Cut-off read from the data, not from the text of the source: active = activation above about 40%; inactive = the rest. Many of the other results were omitted from the sample, so actives are more common in it than they were.

target: Atrial natriuretic peptide receptor 1 (Homo sapiens) (UniProt P16066); experiment: GC-A stimulated cGMP production enhancers – HEK293 GC-A cells, cGMP TR-FRET, EC30 ANP, primary screen (AID 1671463); settings: at 10 µM, hits give high values, 0% at EC30 ANP, 100% saturating ANP
Sequence (P16066 whole entry, looked up): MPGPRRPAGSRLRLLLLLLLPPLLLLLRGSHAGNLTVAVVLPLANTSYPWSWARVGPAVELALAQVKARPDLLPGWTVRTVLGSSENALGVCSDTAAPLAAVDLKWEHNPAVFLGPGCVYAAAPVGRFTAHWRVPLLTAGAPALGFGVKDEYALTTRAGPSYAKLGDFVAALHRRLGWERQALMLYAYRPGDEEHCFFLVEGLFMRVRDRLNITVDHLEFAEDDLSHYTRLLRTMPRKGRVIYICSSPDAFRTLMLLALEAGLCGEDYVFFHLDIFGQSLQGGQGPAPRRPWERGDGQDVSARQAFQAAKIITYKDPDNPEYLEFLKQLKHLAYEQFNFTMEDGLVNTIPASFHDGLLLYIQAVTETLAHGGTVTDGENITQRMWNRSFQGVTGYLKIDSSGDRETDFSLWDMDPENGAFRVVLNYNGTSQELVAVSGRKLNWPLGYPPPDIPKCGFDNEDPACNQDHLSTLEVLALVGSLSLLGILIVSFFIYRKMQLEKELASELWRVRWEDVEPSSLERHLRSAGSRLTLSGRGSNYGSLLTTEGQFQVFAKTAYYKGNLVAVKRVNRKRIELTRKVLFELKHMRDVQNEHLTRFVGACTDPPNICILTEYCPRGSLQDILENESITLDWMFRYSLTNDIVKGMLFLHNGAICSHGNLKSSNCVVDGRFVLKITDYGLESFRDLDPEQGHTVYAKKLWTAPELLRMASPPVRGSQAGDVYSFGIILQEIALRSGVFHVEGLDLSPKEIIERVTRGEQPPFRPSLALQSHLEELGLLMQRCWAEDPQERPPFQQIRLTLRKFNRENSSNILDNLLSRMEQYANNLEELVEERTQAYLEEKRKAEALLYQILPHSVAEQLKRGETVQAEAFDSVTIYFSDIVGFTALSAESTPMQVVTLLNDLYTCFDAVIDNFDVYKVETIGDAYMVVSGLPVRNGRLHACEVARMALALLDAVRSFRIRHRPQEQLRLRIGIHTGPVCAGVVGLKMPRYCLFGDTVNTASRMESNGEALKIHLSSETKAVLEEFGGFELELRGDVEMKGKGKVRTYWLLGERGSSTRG

SMILES | activation
COC(=O)[C@@H](NC(=O)Nc1cc(Cl)ccc1C)C(C)C | 4.54% (inactive)
Cc1ccc(Cn2c(=N)c(S(=O)(=O)c3ccc(C)cc3)cc3c(=O)n4ccccc4nc32)cc1 | 0.3% (inactive)
CN1CCC(=NNC(=O)CN(c2cccc(Cl)c2)S(C)(=O)=O)CC1 | 0.89% (inactive)
CCCSc1nsc(N)n1 | -1.07% (inactive)
CCCc1nn(C)c2c(=O)[nH]c(-c3cc(S(N)(=O)=O)ccc3OCC)nc12 | 53.2% (active)
CC1(C)CC(N(Cc2ccccc2)C(=O)Cc2ccccc2)CCO1 (stereo unspecified) | -16.2% (inactive)
CCN(CC)C(CNC(=O)CSc1nnnn1-c1cccc(F)c1)c1ccco1 (stereo unspecified) | 2.86% (inactive)
Cc1ccc(N2C(=O)C3C4C=CC(CC4)C3C2=O)cc1Cl (stereo unspecified) | 2.95% (inactive)
Cn1nc(C(F)(F)F)cc1-c1ccc(/C=C(\C#N)C(=O)c2cccc(C(F)(F)F)c2)s1 | 25.6% (inactive)
CN(C)/C(=N\OC(=O)c1ccccc1)c1nonc1N | -2.63% (inactive)
COc1ccc(C#CCNCc2ccc(OC)cc2OC)cc1 | -0.15% (inactive)
CCc1c(-c2ccccc2OC)ncn1CCc1ccccc1OC | -8.39% (inactive)
CC(=O)c1ccc(S(=O)(=O)NC2CC(=O)N(c3ccc4c(c3)OCCO4)C2)cc1 (stereo unspecified) | 4.47% (inactive)
CCC(=O)Nc1ccc(-c2ccc(N3CCCCC3)nn2)cc1 | 1.98% (inactive)
Cc1nc(CNc2ncnc3ccc(-c4ccc5c(c4)OCO5)cc23)cs1 | 5.54% (inactive)
CC(C)COC(=O)n1c(=O)oc2ccc(S(=O)(=O)N3CCCCC3)cc21 | 0.62% (inactive)
CS(=O)(=O)c1ccc2nc(NC(=O)c3ccc(N4CCCC4=O)cc3)sc2c1 | 62.2% (active)
CC(C)=CCN1CCN(Cc2ccc(Oc3ncccn3)cc2)CC1CCO (stereo unspecified) | -0.64% (inactive)
COc1cc2c(cc1OC)/C(=C/C(=O)c1ccc(NC(C)=O)cc1)NCC2 | 6.02% (inactive)
C#CCN([C@H](C(=O)OC)C(C)CC)S(=O)(=O)c1ccccc1Br (stereo partly specified) | -4.19% (inactive)
C=CCOc1ccc(/C=C2/C(=O)ON=C2C)cc1OCC | 41% (active)

SMILES | activation
CC1(C)CC(=O)c2cnc3nc4ccccc4n3c2C1 | 1.08% (inactive)
c1coc(CCNc2ncnc3ccc(-c4ccc5c(c4)OCO5)cc23)c1 | 43.1% (active)
COc1ccc(C2OC(=O)CC2C(=O)NC(C)C)cc1 (stereo unspecified) | -0.27% (inactive)
CCOc1ccc(S(=O)(=O)N2CCC(c3ccccc3)CC2)cc1C(=O)O | 0.54% (inactive)
Cc1oc2cc3oc(=O)ccc3cc2c1C | -1.91% (inactive)
CSCC[C@H](NC(=O)NC1CCCC1)C(=O)O | 0.42% (inactive)
COc1ccc(CCNC(=O)COc2ccc3c(c2)OCO3)cc1 | -3.12% (inactive)
O=C1CCCCC1Sc1ccc(Cl)cc1[N+](=O)[O-] (stereo unspecified) | -7.33% (inactive)
CC1CCC(N2CC(=O)N(Cc3ccc4c(c3)OCO4)C(c3ccc(F)cc3)C2=O)CC1 (stereo unspecified) | -15.6% (inactive)
COC(=O)COc1ccc2c(=O)c(Oc3ccccc3Br)coc2c1 | 46.5% (active)
O=C(c1ccc(CS(=O)Cc2ccccc2Cl)o1)N1CCN(c2ccccc2)CC1 (stereo unspecified) | -8.64% (inactive)
CCOc1ccccc1N1CCN(C(=S)Nc2ccc(S(N)(=O)=O)cc2)CC1 | 2.84% (inactive)
CCOC(=O)c1cccc(NC(=O)C2CCCN(S(=O)(=O)c3cnc[nH]3)C2)c1 (stereo unspecified) | 1.55% (inactive)
CC(=O)Nc1cc(-c2ccccc2N(C)C)cn2c(-c3ccc(F)c(Cl)c3)cnc12 | 3.6% (inactive)
O=C(Cn1nnc(-c2ccc3c(c2)OCO3)n1)NCc1ccco1 | -5.64% (inactive)
COCCCNC(NC(=O)c1ccc(OC)cc1)C(Cl)(Cl)Cl (stereo unspecified) | -6.96% (inactive)
CCC(=O)N1CCC(C)(C(=O)Nc2cc(OC)c(OC)c(OC)c2)C1 (stereo unspecified) | 0.68% (inactive)
COc1ccc(CCNC(=O)c2ccc(NC(=O)CC3SC(N4CCCCC4)=NC3=O)cc2)cc1OC (stereo unspecified) | -0.61% (inactive)
O=C1CCC(=O)N1CCOP1(=O)COc2ccccc2OC1 | 1.8% (inactive)
Cc1nc(N2CCCC2C(=O)O)c2oc3ccccc3c2n1 (stereo unspecified) | -1.86% (inactive)
